Data taken from PubChem BioAssay AID1852 (Sanford-Burnham Center for Chemical Genomics, 2009).
The campaign covered roughly 2,500 compounds. About 1,100 (44%) were called active.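 How the source made its calls: active means inhibition above 50% at 4 µM in the single-point screen; inactive means inhibition of 50% or less.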 So high a share suggests a set chosen from earlier hits. The list shows a part of the results.

Test: TNF-a-driven NF-kB reporter inhibitors, primary screen, selectivity assay for NOD1/NOD2 signaling inhibitor project, cell-based, HEK293T NF-kB-Luc, luminescence (AID 1852)
Settings: TNF-a induced, 14 h, at 4 µM, active compounds read high

inhibition, inactive:
CC(=O)Nc1ccc(C(=O)Nc2nc(-c3cc(C)n(Cc4ccccc4)c3C)cs2)cc1 20.1%
Cc1onc(-c2c(F)cccc2Cl)c1C(=O)Nc1nnc(C(F)(F)F)s1 48.9%
Cc1ccc(NC2=C(Cl)C(=O)c3ccccc3C2=O)cc1 -26.5%
Cc1ccc(-c2csc(NC(=O)C3=NN(c4ccccc4)C(=O)CC3)n2)cc1 38.6%
O=C(COc1ccc(C(=O)c2ccccc2)cc1)Nc1cccnc1 46.8%
Cc1ccc2c(c1)-c1ncc(C(=O)c3cc(Br)ccc3O)cc1CO2 36.7%
Cc1ccc(S(=O)(=O)Nc2ccccc2-c2ccccc2NS(=O)(=O)c2ccc(C)cc2)cc1 -1.3%
Cc1ccc(OCCCCn2cnc3ccccc32)cc1 26.7%
COc1ccc(-c2cc(C)no2)cc1S(=O)(=O)N1CCN(c2ccccc2F)CC1 49.7%
COc1ccccc1N1CCN(c2ncnc3sc(C)c(-c4ccccc4)c23)CC1 26.9%
CCN1CCN(S(=O)(=O)c2ccc(Cl)c(C(=O)Nc3cc(Cl)ccc3N3CCOCC3)c2)CC1 28.9%
O=C(/C(=C/c1cccc(Cl)c1)c1nc2ccccc2[nH]1)c1ccccc1 31.9%
CSc1cccc(NS(=O)(=O)c2ccc3c(c2)CCN3C(C)=O)c1 25%
COc1cccc(/C=N/NC(=O)c2cc3c(OC)ccc(OC)c3[nH]2)c1O 48.6%
Cc1ccc(-c2onc3ccc(C(=O)/C=C/N(C)C)cc23)cc1 14.5%
C/C(=N\NC(=O)c1n[nH]c2c1CCC2)c1cccs1 46.3%
Cc1ccc(NC(=O)Nc2nnc(-c3ccncc3)s2)cc1 27.4%
CCOC(=O)c1c(-c2ccccc2)oc2cc(Br)c(O)c(C=O)c12 50%
COc1ccc2nc(N3CCCCC3)c(/C=C3\SC(=S)NC3=O)cc2c1 43.6%
COc1ccc(-c2nnc(NC(=O)c3ccc(S(=O)(=O)N4CCc5ccccc5C4)cc3)o2)cc1 34.1%
COc1ccc2nc(Nc3nc4ccc(NC(C)=O)cc4s3)sc2c1 -14.1%
CCCCCCc1cc2cc(-c3nnc(-c4ccccc4O)o3)c(=O)oc2cc1O 22.1%
COc1cccc(NS(=O)(=O)c2ccc3c(c2)CCN3C(C)=O)c1 41.6%
COc1ccc(C2CC(c3cccs3)=NN2C(=O)CCl)cc1OC (centres undefined) 47.4%
CC(=O)NC(c1ccco1)c1ccc2cccnc2c1O (centres undefined) 26.6%
COc1cccc(Nc2nc3ccccc3nc2NS(=O)(=O)c2cccs2)c1 7.5%
Brc1ccccc1OCCCCn1cnc2ccccc21 -10.4%
Oc1ccc(/C=N/Nc2nccnc2Cl)c(O)c1 39.8%
CN(Cc1cccnc1)C(=O)c1cc(COc2ccc3ncccc3c2)on1 42.9%
CCOC(=O)C1CCN(S(=O)(=O)c2ccc3c(c2)N(C(C)=O)CC(C)S3)CC1 (centres undefined) 5.4%
COCCC1CCCCN1C(=O)c1cc(COc2ccc(-n3cncn3)cc2)on1 (centres undefined) 15.4%
Nc1ccc(C(=O)OCC(=O)N2CCc3ccccc3C2)cc1[N+](=O)[O-] 31.9%
Cn1c(Sc2ccc(Br)cc2)c(C=O)c2ccccc21 48.7%
O=C(CCl)Nc1cccc(S(=O)(=O)N2CCCCCC2)c1 30.6%
CC(C)(C)c1ccc(/C=N/Nc2ccc(C(=O)O)cc2)cc1 -61%
CC(C)CCn1c(Sc2nc3ccccc3o2)nc2c1c(=O)[nH]c(=O)n2C 26.6%
O=C(Nc1cccc(NC(=O)c2sc3ccccc3c2Cl)c1)c1ccco1 -117%
CCCOC(=O)c1[nH]c2c(c1C)C(=O)CC(c1cc(OC)c(OC)c(OC)c1)C2 (centres undefined) 40.2%
Cc1cc(/C=N/Nc2nc(N)ncc2[N+](=O)[O-])c(C)n1-c1ccccc1F 26.6%
COCC1CCN(C(=O)c2cc(COc3ccc4ncccc4c3)on2)CC1 40.2%
COc1cccc(/C=C/c2ccc3ccccc3n2)c1OC(C)=O -25.7%
Cc1ccccc1OCc1nc2ccccc2c(=O)n1/N=C/c1cn[nH]c1-c1ccc(Br)cc1 3.5%
O=C(CSc1ncnc2c1oc1ccccc12)N1CCCc2ccccc21 18.1%
CC1=C(/C=C/C(C)=N\NC(=O)c2ccncc2)C(C)(C)CCC1 3.5%
COc1cc(/C=C/c2ccc3cccc(OC)c3n2)c(OC(C)=O)c([N+](=O)[O-])c1 9.5%
CCOC(=O)C(=CNc1ccc2c(c1)c1ccccc1n2CC)C(=O)OCC 17.5%
COc1cc(C(=O)Nc2sc3c(c2C(=O)O)CCC(C)C3)cc(OC)c1OC (centres undefined) 40%
CCCCCCc1cc2cc(-c3nnc(-c4ccccc4OC)o3)c(=O)oc2cc1O -7.1%

inhibition, active:
CN(C)c1ccc(C(=O)Nc2nnc(-c3ccc(Cl)cc3)o2)cc1 106%
C=CCn1c(O)c(N=NC(=S)Nc2ccccc2F)c2ccccc21 100%
COC(CN(C(=O)CCl)C(C(=O)NC1CCCCC1)c1ccccc1C)OC (centres undefined) 63.2%
COc1ccc(-n2c(C)c(C(C)=O)c3cc(OC(C)=O)ccc32)cc1 94.8%
COc1ccc(/C=C2\CN(Cc3ccccc3)C/C(=C\c3ccc(OC)c(O)c3)C2=O)cc1O 77.4%
COc1ccc(-c2[nH]ncc2-c2ccc3c(c2)OCCO3)c(O)c1 102%
CCOc1ccccc1CNC(=O)Cn1nc(C)c2c(C)n(-c3ccc(C)cc3)nc2c1=O 55%
COc1ccc(-c2n(Cc3ccccc3)c3ccccc3[n+]2Cc2ccccc2)cc1 53.1%
Cc1ccc(C(=O)Sc2cccccc2=O)cc1 103%
COc1ccc(CC(=O)Nc2ccncc2Cl)cc1 54%
O=C(/C=C/c1ccc([N+](=O)[O-])s1)N1CCCCC1 54.6%
COc1ccc2[nH]cc(C(=O)CCl)c2c1 102%
CCOc1ccc(Nc2ncnc3ccc([N+](=O)[O-])cc23)cc1 63.8%
CN1C(=O)/C(=C/c2ccccc2Cl)Sc2ccc(C(=O)N3CCCC3)cc21 89%
S=c1[nH]nc(C2CCCCC2)n1/N=C/c1ccncc1 82.9%
CC1=CC(C)(C)Nc2ccc(OC(=O)CN3C(=O)CCC3=O)cc21 86.9%
O=C1NC(=O)/C(=C\c2ccccc2Oc2ccc(F)c(F)c2)S1 55.7%
N#CCc1ccc(NC(=O)c2ccc(CN3CCc4ccccc4C3)cc2)cc1 58.1%
O=C(Oc1cc2oc(=O)cc(-c3ccccc3)c2cc1Cl)C1CCCCC1 77.6%
O=C(c1ccccc1)c1nn(-c2ccc(Cl)cc2)c(=O)cc1C(F)(F)F 54.8%
Cc1cc(Br)ccc1SCC(=O)OC/C(O)=C(\C#N)c1nc2ccccc2[nH]1 106%
O=[N+]([O-])c1ccc(O)c(/C=N/Nc2nc3ccccc3[nH]2)c1 67.8%
Cc1cc(C(=O)CSc2nc3ccccc3c(=O)n2C)c(C)n1Cc1ccc2c(c1)OCO2 69.5%
COc1ccc(CCNC(=O)C(C)n2nc(C)c3c(C)n(-c4ccc(C)cc4)nc3c2=O)c(OC)c1 (centres undefined) 56.1%
C[C@@H]1C[C@@H]2O[C@H]2/C=C\C=C\C(=O)Cc2c(Cl)c(O)cc(O)c2C(=O)O1 96.5%
NC(=O)c1sc2nc3c(c(-c4ccco4)c2c1N)CCCC3 83.5%
Cc1csc(SCC(=O)Nc2cccc3nsnc23)n1 100%
O=C(NC(NNc1ccc([N+](=O)[O-])cc1)(C(F)(F)F)C(F)(F)F)c1ccc(Cl)cc1 50.3%
N#Cc1cccc(NC(=O)COC(=O)c2ccccc2C(=O)c2ccc(Cl)c([N+](=O)[O-])c2)c1 83.2%
COc1ccc(C2=Nn3c(nnc3-c3ccncc3)SC2)cc1 70.4%
c1csc(CCNc2ncnc3sc4c(c23)CCC4)c1 62.9%
N#C/C(=C\c1ccc(O)c([N+](=O)[O-])c1)c1nc2ccccc2s1 76.9%
COc1ccc(C(C(=O)NC2CCCCC2)N(C(=O)CCl)c2cccc(Cl)c2)cc1 (centres undefined) 60.8%
COc1ccc(-c2n(CC(=O)OC3CC(C)CCC3C(C)C)c3ccccc3[n+]2C)cc1 (centres undefined) 74.8%
O=C(NNC(=O)c1ccccc1OCc1ccc(F)cc1)c1ccccc1O 51.1%
CC(C)C(=O)NC(c1cccs1)c1cc([N+](=O)[O-])c2cccnc2c1O (centres undefined) 54.8%
CNC1=C(N(C(C)=O)c2ccc(Br)cc2)C(=O)c2ccccc2C1=O 98.3%
Cc1cccnc1Nc1nc(-c2ccccn2)cs1 104%
Cc1ccnc(NC(=O)CSc2cc(=O)n(C)c3ccccc23)c1 86.3%
CCCCN(CC)S(=O)(=O)c1ccc(C(=O)Nc2nnc(-c3ccccc3Cl)o2)cc1 59.6%
N#CC1=C(SCC(=O)NC23CC4CC(CC(C4)C2)C3)NC(=O)C(C#N)C12CCCCC2 (centres undefined) 66.1%
